Assay outcomes deposited in PubChem by National Center for Advancing Translational Sciences (NCATS).
The list is not random: actives were taken first. Their share in the collection is about 21%.
CHX counter: counter-screen hit for Shiga toxin inhibitors, cycloheximide. cell reporter, cycloheximide protein synthesis inhibition counterscreen. max response, %. 300,000 compounds, 12% hits; in the data active = max response mostly above about 13%, no sharp cut-off; inactive = mostly below about 14%; note: read at 38.3 µM for the half of the compounds with a filed dose
Pf growth 96h: P. falciparum growth inhibition at 96 hours; 320,000 compounds, 6.9% hits; Potency, µM (doses to about 28.7 µM), actives largely listed as inhibitors; P. falciparum luciferase reporter growth, 96 h
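Two parasite generations (96 h, 37 C, 5% CO2) of compound exposure in infected erythrocytes (0.05% parasitemia, 2% hematocrit). Luciferase-reporter P. falciparum; decreased luminescence indicates inhibited growth, aimed at apicoplast-acting delayed death.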
Shiga toxin inh: Shiga toxin inhibition; Vero cells, Shiga toxin protein synthesis inhibition reporter; 290,000 compounds, 9.2% hits; inhibition, % at 38.7 µM; AID 2315; in the data active = inhibition mostly above about 28%, no sharp cut-off; inactive = mostly below about 43%
NS1 inh: inhibitors of influenza NS1 protein function; Potency, µM (titrated, usually from 46.1 µM); 270,000 compounds, 0.4% hits; AID 2326; calls by dose curve; note: actives are rising curves; nearly all actives have a fitted effect of over 50% in size
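Compounds were scored for reversing the slow growth caused by influenza A NS1 in S. cerevisiae, measured by optical density at 600 nm. Assay medium contained 2% galactose at pH 6.0; NS1-free yeast of the same strain were the positive control.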
Pf growth 48h: P. falciparum growth inhibition at 48 hours (one generation) | P. falciparum luciferase growth in erythrocytes, 48 h | Potency, µM (titrated, usually from 28.7 µM), usual class: inhibitors | 310,000 compounds, 5.9% hits | AID 504832
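Luminescence readout; reporter = integrated firefly luciferase in P. falciparum. RBC culture at 2% hematocrit, 0.1% parasitemia final, 37 C/5% CO2; decreased signal taken as growth inhibition.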
Giardia FBPA inh: Giardia lamblia aldolase inhibition; A8B2U2; purified Giardia FBPA; Potency, µM (titrated, usually from 59.6 µM), usual class: inhibitors; 290,000 compounds, 0.71% hits; note: nearly all actives have a fitted effect of over 55% in size
Target sequence (A8B2U2 whole entry, looked up): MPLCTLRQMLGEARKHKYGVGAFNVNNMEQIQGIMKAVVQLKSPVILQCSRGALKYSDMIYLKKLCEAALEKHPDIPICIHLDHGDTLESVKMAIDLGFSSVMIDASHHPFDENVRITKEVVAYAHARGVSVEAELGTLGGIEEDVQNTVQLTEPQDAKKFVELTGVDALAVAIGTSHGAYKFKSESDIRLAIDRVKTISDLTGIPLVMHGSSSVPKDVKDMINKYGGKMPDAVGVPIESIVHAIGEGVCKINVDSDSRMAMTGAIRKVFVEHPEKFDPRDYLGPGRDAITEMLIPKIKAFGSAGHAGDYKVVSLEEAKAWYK
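40 nM FBPA preincubated 10 min at RT with compound (up to 57.5 uM final), then substrate plus GAPDH/TPI/NAD/arsenate coupling and diaphorase/resazurin added. Fluorescence read after 20 min at RT, 525/598 nm.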
Large screens that a line does not name were inactive. Unless noted, calls come from the whole dose curve; as a rule, active = well fitted curve in the direction sought with a large enough effect; inconclusive = small, poorly fitted or top-dose-only effect, or another doubt; inactive = no such curve, though single readings can be large; an effect the other way counts as inactive or inconclusive.

CCn1cc(C(=O)NCc2ccco2)c(=O)c2cc(S(=O)(=O)N3CCc4ccccc4C3)ccc21	Pf growth 96h 5.2µM, Pf growth 48h 9.3µM
CCOC(=O)c1ccc(N(C(=O)c2cnccn2)C(C(=O)NC2CCCCC2)c2cn(C)nc2C)cc1 (stereo not given)	Pf growth 96h inconclusive, Pf growth 48h inconclusive
O=C(N/N=C/c1ccnc2ccccc12)c1ccccc1O	CHX counter 27, Pf growth 96h inconclusive, Pf growth 48h inconclusive
Cc1ccc(O)c(NC(=O)c2cc(-c3cccs3)on2)c1	CHX counter 21.2, Shiga toxin inh 79.0, Pf growth 48h inconclusive
O=C(Nc1cccc(F)c1)N1CC[C@@]2(CCCN(C(=O)c3cc(C(F)(F)F)cc(C(F)(F)F)c3)C2)C1	none (no result: CHX counter, Pf growth 96h, Shiga toxin inh, NS1 inh, Pf growth 48h)
CC(C)CN(C(=O)COC(=O)c1ccc(Br)o1)c1c(N)n(Cc2ccccc2)c(=O)[nH]c1=O	none (no result: CHX counter, Shiga toxin inh, NS1 inh, Giardia FBPA inh)
CC(C)(C)c1ccc(C(=O)NC(=S)Nc2sc3c(c2C#N)CCC3)cc1	CHX counter 12, Shiga toxin inh 18
Cc1ccc2nc(SCC(=O)N3CCCC3)[nH]c2c1	CHX counter 22
Fc1cnc(N2CCOCC2)nc1N1CCOCC1	none
COc1ccccc1OCC(=O)NC1CC(C)(C)NC(C)(C)C1	none
Cc1ccc(NC(=O)CN(C)C(=O)COc2c(Cl)cc(Cl)c3ccc(C)nc23)cc1	Pf growth 96h 1.65µM, Pf growth 48h 4.15µM
Cc1ccc2c(c1)c1c3n2CCN(C(=O)Cn2c(-c4ccccc4)noc2=O)C3CCC1 (stereo not given)	Pf growth 96h 9.3µM, NS1 inh inconclusive, Pf growth 48h 0.19µM
COc1ccc(/C=C2/C(=O)NC(=O)N(c3ccccc3)C2=O)cc1CN1C(=O)c2ccccc2C1=O	none
CCOC(=O)C1=C(C)N(CC(C)C)C(=O)/C1=C\c1ccc(OCC(=O)Nc2ccccc2)cc1	Pf growth 48h inconclusive
CCn1c(NCc2cc(OC)ccc2OC)nc2ccccc21	CHX counter 30.2, Shiga toxin inh 69.1, Pf growth 48h inconclusive
Cc1ccc(C(C(=O)NC2CCCC2)N(Cc2ccc3c(c2)OCO3)C(=O)Cc2cccs2)cc1 (stereo not given)	Pf growth 48h 13µM
Cc1ccc(NC(=S)NCc2ccc(Cl)cc2)c(OC(F)F)c1	Pf growth 96h 4.1µM, Pf growth 48h inconclusive
COc1ccc([C@]23Cc4ccccc4C(O2)C2=C(CC4(CCCCC4)OC2=O)O3)cc1	CHX counter 37, Pf growth 96h inconclusive, Shiga toxin inh active, Pf growth 48h inconclusive
CS(=O)(=O)Nc1ccc(-c2cn3cccnc3n2)cc1	CHX counter 21, Shiga toxin inh 43
COc1ccccc1CNC(=O)CSc1nnc2c(n1)[nH]c1ccc(F)cc12	Pf growth 96h inconclusive
N#Cc1ccccc1OCc1nnc(-c2ccccc2Br)o1	CHX counter 48, Shiga toxin inh 103
CCOC(=O)c1nn(-c2ccc(C)cc2)cc1C(=O)c1ccccc1	CHX counter 68, Shiga toxin inh 113 (no result: Pf growth 48h)
CC1(C)COC2(OC1)C(=O)N(CN1CCOCC1)c1ccccc12	Pf growth 96h inconclusive
COCCCN1C(=O)c2ccc(C(=O)NCc3ccco3)cc2C1=O	CHX counter 29
CCOc1ccc(N2Nc3n[nH]c(N)c3N2)cc1	CHX counter 25, Shiga toxin inh 50
c1ccc(CCNc2cnccn2)cc1	CHX counter 18, Shiga toxin inh 34 (no result: Pf growth 48h)
CC1CCCCN1C(=O)CSc1nnc(-c2ccc(Cl)s2)o1 (stereo not given)	CHX counter 27.9, Shiga toxin inh 88.4
COc1ccc(N(CC(=O)NCCSCc2ccccc2C)S(=O)(=O)c2ccccc2)cc1	Pf growth 96h 5.2µM, Pf growth 48h inconclusive (no result: Giardia FBPA inh)
COc1ccc(OC)c(NC(=O)CCN2CCN(c3ccccc3)CC2)c1	Pf growth 96h inconclusive
O=C(COC(=O)c1ccccc1Cl)Nc1nccs1	CHX counter 11
O=C(CNc1ccccc1)N/N=C/c1c(O)ccc2ccccc12	Pf growth 48h inconclusive
CNC(=O)/C(C#N)=C/c1c(N2CCCCCC2)nc2ccccn2c1=O	Pf growth 96h inconclusive
CCC1(c2ccc(F)cc2)NC(=O)N(CC(=O)N2CCc3ccccc32)C1=O (stereo not given)	Pf growth 96h 10µM, Pf growth 48h 12µM (no result: CHX counter, Shiga toxin inh, NS1 inh, Giardia FBPA inh)
CC(C)c1ccc(OCc2nc(-c3ccccn3)no2)c(Br)c1	CHX counter 46, Shiga toxin inh 67
FC(F)(F)c1ccccc1-c1cncnc1NCCN1CCOCC1	none (no result: CHX counter, Pf growth 96h, Shiga toxin inh, NS1 inh, Pf growth 48h)
Cc1ccc(S(=O)(=O)NC(C)(C)C)cc1C(=O)OCC(=O)N1CCCC1=O	none (no result: CHX counter, Shiga toxin inh, NS1 inh, Giardia FBPA inh)
CC(=O)OCC(NC(=O)C(Cc1ccccc1)NC(=O)OC(C)(C)C)C1OC(n2cc(F)c(=O)[nH]c2=O)C(OC(C)=O)C1OC(C)=O (stereo not given)	none (no result: Pf growth 96h, NS1 inh, Pf growth 48h)
Cc1ccccc1NC(=S)N1CCC(NC(=O)c2ccco2)CC1	Pf growth 96h 3.29µM (no result: NS1 inh)
COc1ccc(N=Cc2nc(-c3ccccc3)oc2OC(=O)c2ccccc2)cc1	CHX counter 59, Shiga toxin inh 67
CCN(CC(=O)Nc1ccc2c(c1)OCCO2)C(=O)c1cc(=O)[nH]c2ccccc12	none (no result: CHX counter, Shiga toxin inh, NS1 inh, Giardia FBPA inh)
Nc1c(C(=O)C2CC2)sc2nc3c(cc12)CCC3	CHX counter 43, Shiga toxin inh 66
Cc1ccccc1OCC(=O)N1N=C(C(F)(F)F)CC1(O)C(C)(C)C (stereo not given)	Pf growth 96h inconclusive, Pf growth 48h 10.4µM
COc1ccc(/C(N)=N/OC(=O)c2cccc([N+](=O)[O-])c2)cc1	Pf growth 96h inconclusive (no result: Pf growth 48h)
CCOC(=O)c1cnn(-c2ccc(C)cc2)c1N	CHX counter 32.8, Shiga toxin inh 74.9 (no result: Pf growth 48h)
COc1ccc(C(=O)N(CN2CCCC2=O)c2ccccc2OC)cc1OC	Pf growth 96h 0.0041µM
COc1ccc(CN2CCN(C(=O)C3CCC(CNS(=O)(=O)c4ccc(C)cc4)CC3)CC2)c(OC)c1OC (stereo not given)	none
CSCc1nc2sc(C(=O)Nc3nc(C)cs3)c(C)c2c(=O)[nH]1	CHX counter 33.4 (no result: NS1 inh)
O=C(Nc1ccccc1C(=O)NC(Cc1ccc(O)cc1)C(=O)O)c1ccccc1 (stereo not given)	none
COCc1c(C(=O)NC2CCCCCC2)oc2ccccc12	CHX counter 22, Shiga toxin inh 62
COC(=O)c1nc(NC(C)=O)n[nH]1	Pf growth 96h inconclusive
COc1ccc(CNc2nc3ccccc3n2CCN2CCCCC2)c(OC)c1	Pf growth 48h inconclusive
NC(=O)C1CCN(c2nc(-c3cc4ccccc4o3)cs2)CC1	Pf growth 48h inconclusive (no result: CHX counter, Shiga toxin inh, NS1 inh, Giardia FBPA inh)
CN1CCN(c2ccc(C(F)(F)F)cc2N)CC1	none (no result: NS1 inh)
C[C@H](c1ccccc1)N1CCN([C@@H](C)c2ccccc2)CC1	none (no result: CHX counter, Pf growth 96h, Shiga toxin inh, Pf growth 48h, Giardia FBPA inh)
Cc1ccc(SCC(=O)OCC(=O)N(CC(C)C)c2c(N)n(Cc3ccccc3)c(=O)[nH]c2=O)c(C)c1	none (no result: CHX counter, Shiga toxin inh, NS1 inh, Giardia FBPA inh)
COc1ccc(-n2ncc3c2CC(C)(C)CC3NC(=O)c2c(C)cc(=O)oc2C)cc1 (stereo not given)	Pf growth 48h inconclusive
O=C(COc1cccc(C(F)(F)F)c1)Nc1ccc(S(=O)(=O)N2CCCCC2)cc1	Pf growth 96h 9.3µM, Pf growth 48h inconclusive (no result: CHX counter, Shiga toxin inh, NS1 inh, Giardia FBPA inh)
